Test results reported in PubChem BioAssay AID1458 (National Center for Advancing Translational Sciences (NCATS), 2008).
Out of some 210,000 compounds screened, about 5,900 (2.8%) were called active. Another 5% or so got no clear call; they are omitted. Calls follow the shape of the dose curve; as a rule, active = well fitted activation curve with a large enough effect; inconclusive = small, poorly fitted or top-dose-only effect; inactive = no such curve, though single readings can be large or run the other way. Only a selection was taken, and actives are over-represented in it overall.

Test: qHTS Assay for Enhancers of SMN2 Splice Variant Expression; also: nearly all actives have a fitted effect of over 55% in size; as to activity change, positive = activation: % of control where 0% means no effect
Details: HEK293 SMN2-luciferase splicing reporter, luminescence, 30-36 h; series mostly up to 46.1 µM; activity change, positive = activation: at the top concentration
Method in brief: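 HEK293 cells carry an SMN2 minigene-luciferase reporter in which exon 7 inclusion puts luciferase in frame. Cells were seeded at 2000 cells/well, attached for 10-12 hours, then exposed to compounds for 30-36 hours at 37C before ONE-Glo luminescence.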
Potency is read from the fitted curve at half-maximal effect.

Activity change, positive = activation, inactive:
O=C(NCCC1=CCCCC1)c1ccc2c(c1)N(Cc1ccccc1F)C(=O)c1ccccc1S2(=O)=O 9.24%, CC(C)(C)NS(=O)(=O)c1ccc(NC(=O)NC2CCCCC2)cc1 -0.432%, Nc1ccc(C(=O)NCc2ccccc2)cc1 11%, CC(OC(=O)c1ccc2ccccc2n1)C(=O)c1ccccc1 (centres undefined) -3.13%, Cc1cccc(NC(=O)c2cc(N3C(=O)CCC3=O)ccc2Cl)n1 -9.11%, COc1cc(/C=C/CO)cc(OC)c1O[C@@H]1O[C@H](CO)[C@@H](O)[C@H](O)[C@H]1O 11%, COc1cccc(OC)c1C(=O)Nc1nnc(C(C)C)s1 -3.99%, Cc1ccc(-c2noc(CSc3nnc(-c4ccc(Cl)cc4)n3C)n2)cc1 7.16%, Cc1ccccc1NC(=O)Cn1c(=O)n(CCCCC(=O)NCc2ccccc2Cl)c(=O)c2ccccc21 -3.56%, O=C(NCN1CCN(CCO)CC1)c1cnccn1 -4.84%, CCOc1ccc(S(=O)(=O)c2cn(Cc3ccc(OC)cc3)c3ccc(F)cc3c2=O)cc1 -6.28%, O=C(/C=C/c1ccco1)Nc1ccc(Oc2ccccc2)cc1 14.3%, CN(Cc1ccccc1)C(=O)c1cn(C)c2ccc(S(=O)(=O)N3CCCCC3)cc2c1=O 1.18%, O=C(NNc1ncnc2c1cnn2-c1ccccc1)c1ccco1 -26.9%, CCOc1ccc(/C=C(\C#N)c2nc3ccccc3c(=O)[nH]2)cc1OC 6.78%, Cc1ccc(C(=O)CS(C)(=O)=O)cc1 12.3%, O=C(CSc1nnc(CNC(=O)c2ccccc2)n1-c1ccc(F)cc1)Nc1ccccc1F -1.11%, O=C(NC1(C(F)(F)F)N=C(c2ccccc2)N(C2CCCCC2)C1=O)c1ccccc1F (centres undefined) 8.62%, O=C(CSc1ccccc1)Nc1ccc(NC(=O)c2ccco2)cc1 3.71%, Cc1ccc(-n2c(SCC(=O)Nc3cccc(F)c3)nc3c(oc4ccccc43)c2=O)cc1C -7.05%, CSc1ccc(/C=N\NC(=O)COc2ccc(Cl)cc2Br)cc1 -16.2%, Cc1ccc(C(=O)OCc2nc(N)nc(Nc3ccccc3C)n2)cc1 -27.6%, C/C(=N/NC(=O)CCc1ccccc1)c1ccco1 -2.85%, CC(C)c1ccc(NC(=O)CN(C)S(=O)(=O)c2ccc3c(c2)c(=O)n(C)c(=O)n3C)cc1 -0.203%, Cc1c(NS(=O)(=O)c2ccc(Cl)cc2)c(=O)n(-c2ccccc2)n1C -0.0289%, CC(=O)c1cccc(NC(=O)N2CCCC2C(=O)NCCc2ccccc2)c1 (centres undefined) 12.8%, COC(=O)c1c(NC(=O)c2cc(=O)c3c(C)cc(C)cc3o2)sc2c1CCCC2 8.45%, O=C(O)c1ccc(NC(=O)c2cccs2)cc1 -2.57%, CCCn1c(NCc2ccc(N(CC)CC)cc2)nc2ccccc21 -50.8%, CCN(CC)c1ccc(/C=N/Nc2nc(C)cc(C)n2)c(O)c1 -70.1%, CCCCS(=O)(=O)c1oc(-c2cccs2)nc1S(=O)(=O)c1ccccc1 -103%, CCc1ccccc1NS(=O)(=O)c1ccc2nc(-c3ccccc3)[nH]c2c1 -7.51%, CCNS(=O)(=O)c1ccc(NC(=O)CSc2nc(-c3ccco3)cc(C(F)(F)F)n2)cc1 -10.1%, COc1cccc(CNC(=O)C(NS(=O)(=O)c2ccc3nc(C)sc3c2)C(C)C)c1 (centres undefined) -7.88%, Cc1cc(O)cc(O)c1C(=O)Cc1cnn(-c2ccccc2)c1 -16.1%, Cn1c(NC(=O)c2ccc3c(c2)OCO3)cc(=O)n(C)c1=O -6.43%, Cc1ccc(Cl)cc1NC(=O)C1CCCN(c2cnccn2)C1 (centres undefined) 1.66%, CCOC(=O)c1ccc(NC2Nc3cc(C)nn3S2)cc1 (centres undefined) -45.1%, CNC(=S)N/N=C/c1ccc(OCc2ccccc2)c(Br)c1 3.28%, CCCN1CN=C(NS(=O)(=O)c2ccc(NC(C)=O)cc2)NC1 18.8%, Cc1cccc(C(=O)N2CCCN(C(=O)c3cccc(C)c3)CC2)c1 -9.38%, O=C(NC1CC1)c1cccc(Br)c1 -9.53%, CCOC(=O)c1ccc(NC(=O)CC2C(=O)N(c3cccc(OC)c3)C(=O)N2C2CCCCC2)cc1 (centres undefined) 1.93%, COc1cc(CNCCSc2nnnn2C)ccc1OCc1ccc(Cl)cc1Cl -16%, CNC(=S)N1N=C(c2ccccc2)CC1c1ccc(Br)cc1 (centres undefined) -10.1%, Brc1ccc2c(c1)NC(c1cccnc1)=NC(c1ccccc1)=N2 26.1%, CCc1ccc2oc(-c3ccc(C)c(NC(=O)/C=C/c4ccco4)c3)nc2c1 4.88%, Cc1cc(C)nc(N2CCC(C(=O)Nc3ccc4c(c3)OCCO4)CC2)n1 -10%, NS(=O)(=O)c1ccc(NC(=O)COc2ccc(S(=O)(=O)NC3CCCCC3)cc2)cc1 -1.03%, Cc1ccc(-c2nc3cccc(C)n3c2Nc2ccc3c(c2)OCCO3)cc1 15.9%, O=c1[nH]c2cc(Br)ccc2n2cccc12 22.8%, CCCOc1ccc(CNC(=O)C2CCN(c3nn4c(=O)cc(C)nc4s3)CC2)cc1 11.9%, Cc1nn(CC(=O)N2CCN(c3cccc(C(F)(F)F)c3)CC2)c(=O)c2cc3sccc3n12 -5.94%, O=C(c1ccc(F)cc1)N1CCCC(c2nc(-c3cccs3)no2)C1 (centres undefined) -20.6%, CCOc1ccc(-c2cc(C)n3nc(C(=O)Nc4ccc(C)c(C)c4)cc3n2)cc1 1.94%

Potency, active:
CCCCOc1ccc(-c2nnc(-c3ccco3)o2)cc1 14.1 µM, O=C(NCCOc1ccccc1)c1ccccc1 12.6 µM, Cc1ccc(Nc2nnc(SCc3ccccc3)s2)cc1 14.1 µM, CCCOc1ccc(C(=O)NCCc2ccccc2)cc1 14.1 µM, COc1cccc2sc(Nc3nc(C)c(C(C)=O)s3)nc12 7.94 µM, c1ccc(Nc2nc(-c3ccncc3)cs2)nc1 12.6 µM, COc1ccccc1-c1cc(C(=O)N2CCCCC2)no1 14.1 µM, O=C(NCCc1c[nH]c2ccccc12)c1cc2ccccc2oc1=O 17.8 µM, CC(C)c1ccc(C(=O)NCCCc2ccccc2)cc1 14.1 µM, O=C(CN1C(=O)COc2ccccc21)NCCN1CCc2ccccc2C1 7.08 µM, COc1ccc2c(c1)CCc1c(C(=O)N3CCCC3)noc1-2 17.8 µM, Cc1ccc(-c2csc(NC(=O)c3cccs3)n2)cc1 11.2 µM, Cc1c(-c2ccccc2)n[nH]c1C(=O)N=Nc1c(O)[nH]c2ccccc12 20 µM, COc1cc(/C=N/n2c(C)n[nH]c2=S)ccc1OCc1ccccc1 12.6 µM
